± gives the standard deviation of the averaged measurements. Of roughly 6,200 targets only a part is listed; those with the largest changes were picked by preference.
Compound: Nc1ncnc2c1ncn2[C@@H]1O[C@H](COP(=O)(O)OP(=O)(O)NP(=O)(O)O)[C@@H](O)[C@H]1O [adenylyl imidodiphosphate]
Assay: NP40-soluble protein abundance relative to vehicle (solubility fold change) (ratio); higher = more soluble protein in presence of AMP-PNP
In short: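 Eight concentrations, 0.1 to 10 mM, were tested on Jurkat crude lysate for 10 min at room temperature and then 3 min at 37 °C, in three independent experiments. The lysate was solubilised with 0.8% NP40 and benzonase, ultracentrifuged, and the supernatant TMT-labelled for LC-MS/MS. Each value is the fold change against the detergent-processed vehicle in its own replicate, from vsn-normalised intensities.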

Sequence of UniProt P16401 (P16401 whole entry): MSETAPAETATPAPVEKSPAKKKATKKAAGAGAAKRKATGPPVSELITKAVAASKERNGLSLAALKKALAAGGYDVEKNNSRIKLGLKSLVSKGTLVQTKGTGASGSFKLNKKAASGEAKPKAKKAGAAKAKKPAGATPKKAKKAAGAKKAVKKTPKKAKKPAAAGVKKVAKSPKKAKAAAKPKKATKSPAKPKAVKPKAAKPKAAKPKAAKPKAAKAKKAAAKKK
Sequence of UniProt P48506 (P48506 whole entry): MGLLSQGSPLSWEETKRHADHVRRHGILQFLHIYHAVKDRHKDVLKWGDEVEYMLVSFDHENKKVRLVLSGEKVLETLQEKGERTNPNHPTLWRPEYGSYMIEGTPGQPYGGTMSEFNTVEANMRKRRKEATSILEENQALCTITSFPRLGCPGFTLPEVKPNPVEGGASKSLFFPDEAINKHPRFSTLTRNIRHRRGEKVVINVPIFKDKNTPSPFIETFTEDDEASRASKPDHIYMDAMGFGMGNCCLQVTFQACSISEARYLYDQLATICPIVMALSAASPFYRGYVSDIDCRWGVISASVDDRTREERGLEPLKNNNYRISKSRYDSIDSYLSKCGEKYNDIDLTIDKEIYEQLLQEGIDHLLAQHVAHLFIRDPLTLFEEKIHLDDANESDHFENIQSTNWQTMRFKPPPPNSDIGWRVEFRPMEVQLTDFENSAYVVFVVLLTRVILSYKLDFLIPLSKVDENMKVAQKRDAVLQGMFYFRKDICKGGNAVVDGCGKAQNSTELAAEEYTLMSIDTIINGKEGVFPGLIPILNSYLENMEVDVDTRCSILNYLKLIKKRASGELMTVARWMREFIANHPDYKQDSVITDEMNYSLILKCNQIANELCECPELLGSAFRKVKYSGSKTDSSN
Sequence of UniProt O76003 (O76003 whole entry): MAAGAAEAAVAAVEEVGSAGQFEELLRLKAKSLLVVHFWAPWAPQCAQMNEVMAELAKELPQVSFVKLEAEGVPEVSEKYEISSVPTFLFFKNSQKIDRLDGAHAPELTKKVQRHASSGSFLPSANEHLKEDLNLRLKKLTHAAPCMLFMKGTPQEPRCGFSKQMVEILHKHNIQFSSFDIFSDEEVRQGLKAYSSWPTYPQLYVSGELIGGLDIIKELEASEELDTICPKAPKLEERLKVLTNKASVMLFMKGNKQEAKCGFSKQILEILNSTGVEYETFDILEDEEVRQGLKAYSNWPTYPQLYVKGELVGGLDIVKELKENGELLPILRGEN
Sequence of UniProt P50552 (P50552 whole entry): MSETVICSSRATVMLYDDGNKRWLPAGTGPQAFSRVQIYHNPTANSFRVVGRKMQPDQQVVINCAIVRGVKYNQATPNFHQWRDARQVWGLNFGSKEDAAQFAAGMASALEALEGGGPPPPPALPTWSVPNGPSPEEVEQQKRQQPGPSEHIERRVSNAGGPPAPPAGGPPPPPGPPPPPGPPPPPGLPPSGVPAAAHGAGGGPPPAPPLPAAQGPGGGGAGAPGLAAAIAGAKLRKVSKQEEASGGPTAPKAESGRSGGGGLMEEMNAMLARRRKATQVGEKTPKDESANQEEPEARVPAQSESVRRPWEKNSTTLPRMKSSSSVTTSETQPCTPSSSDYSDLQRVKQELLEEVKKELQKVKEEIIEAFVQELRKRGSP
Sequence of UniProt P23771 (P23771 whole entry): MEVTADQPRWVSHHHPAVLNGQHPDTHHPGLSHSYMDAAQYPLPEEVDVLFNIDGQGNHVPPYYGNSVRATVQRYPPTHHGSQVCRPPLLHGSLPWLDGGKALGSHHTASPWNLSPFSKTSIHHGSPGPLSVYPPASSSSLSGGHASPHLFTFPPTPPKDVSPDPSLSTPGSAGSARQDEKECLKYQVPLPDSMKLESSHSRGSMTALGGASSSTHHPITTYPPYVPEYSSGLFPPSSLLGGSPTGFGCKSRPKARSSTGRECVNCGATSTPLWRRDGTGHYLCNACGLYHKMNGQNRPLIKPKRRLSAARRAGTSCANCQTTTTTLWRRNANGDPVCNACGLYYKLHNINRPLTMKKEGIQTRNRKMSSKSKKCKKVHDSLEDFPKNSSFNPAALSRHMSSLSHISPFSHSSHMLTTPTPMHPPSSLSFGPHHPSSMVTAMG
Sequence of UniProt P20073 (P20073 whole entry): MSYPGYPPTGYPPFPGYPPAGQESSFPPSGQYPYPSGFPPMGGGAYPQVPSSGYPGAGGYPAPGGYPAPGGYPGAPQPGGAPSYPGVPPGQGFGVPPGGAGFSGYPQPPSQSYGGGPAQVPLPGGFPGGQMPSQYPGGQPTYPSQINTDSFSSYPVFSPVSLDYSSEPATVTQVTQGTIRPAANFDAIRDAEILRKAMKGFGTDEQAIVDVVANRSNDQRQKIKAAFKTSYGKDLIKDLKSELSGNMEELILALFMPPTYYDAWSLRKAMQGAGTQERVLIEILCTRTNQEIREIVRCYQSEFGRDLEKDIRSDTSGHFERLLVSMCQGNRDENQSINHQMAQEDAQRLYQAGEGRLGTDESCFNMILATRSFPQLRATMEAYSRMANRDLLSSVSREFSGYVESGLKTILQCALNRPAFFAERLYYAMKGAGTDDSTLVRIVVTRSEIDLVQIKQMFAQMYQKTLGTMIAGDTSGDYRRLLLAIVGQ
Sequence of UniProt Q13200 (Q13200 whole entry): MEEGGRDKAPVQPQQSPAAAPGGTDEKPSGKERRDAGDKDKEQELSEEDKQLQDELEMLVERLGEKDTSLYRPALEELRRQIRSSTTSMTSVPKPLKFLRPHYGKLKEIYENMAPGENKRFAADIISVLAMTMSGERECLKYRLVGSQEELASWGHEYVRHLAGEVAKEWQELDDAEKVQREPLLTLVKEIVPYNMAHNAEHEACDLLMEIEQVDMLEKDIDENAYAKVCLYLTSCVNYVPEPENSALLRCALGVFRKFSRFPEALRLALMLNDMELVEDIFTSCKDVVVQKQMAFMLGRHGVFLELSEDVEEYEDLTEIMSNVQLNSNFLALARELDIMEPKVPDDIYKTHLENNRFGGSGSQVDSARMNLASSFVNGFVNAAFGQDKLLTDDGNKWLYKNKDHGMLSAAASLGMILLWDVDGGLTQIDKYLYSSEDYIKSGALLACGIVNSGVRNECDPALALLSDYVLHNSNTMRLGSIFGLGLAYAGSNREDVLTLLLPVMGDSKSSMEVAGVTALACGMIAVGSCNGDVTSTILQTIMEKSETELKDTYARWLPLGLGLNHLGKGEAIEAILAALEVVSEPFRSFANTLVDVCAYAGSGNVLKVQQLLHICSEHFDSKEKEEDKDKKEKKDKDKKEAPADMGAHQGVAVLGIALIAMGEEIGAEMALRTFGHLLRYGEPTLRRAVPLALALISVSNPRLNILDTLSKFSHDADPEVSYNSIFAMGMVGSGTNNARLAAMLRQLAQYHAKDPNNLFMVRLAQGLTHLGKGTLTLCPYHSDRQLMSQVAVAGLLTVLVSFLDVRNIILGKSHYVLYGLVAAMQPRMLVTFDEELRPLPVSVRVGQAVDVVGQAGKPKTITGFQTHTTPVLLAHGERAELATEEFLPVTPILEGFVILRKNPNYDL
Sequence of UniProt P10746 (P10746 whole entry): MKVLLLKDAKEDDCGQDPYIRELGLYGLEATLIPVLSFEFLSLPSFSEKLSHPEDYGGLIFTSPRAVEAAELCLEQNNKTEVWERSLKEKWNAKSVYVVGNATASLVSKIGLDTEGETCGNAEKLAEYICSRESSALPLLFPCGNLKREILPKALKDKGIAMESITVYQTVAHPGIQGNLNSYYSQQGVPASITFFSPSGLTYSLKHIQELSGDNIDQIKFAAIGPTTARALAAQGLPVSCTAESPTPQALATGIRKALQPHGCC
Sequence of UniProt P78540 (P78540 whole entry): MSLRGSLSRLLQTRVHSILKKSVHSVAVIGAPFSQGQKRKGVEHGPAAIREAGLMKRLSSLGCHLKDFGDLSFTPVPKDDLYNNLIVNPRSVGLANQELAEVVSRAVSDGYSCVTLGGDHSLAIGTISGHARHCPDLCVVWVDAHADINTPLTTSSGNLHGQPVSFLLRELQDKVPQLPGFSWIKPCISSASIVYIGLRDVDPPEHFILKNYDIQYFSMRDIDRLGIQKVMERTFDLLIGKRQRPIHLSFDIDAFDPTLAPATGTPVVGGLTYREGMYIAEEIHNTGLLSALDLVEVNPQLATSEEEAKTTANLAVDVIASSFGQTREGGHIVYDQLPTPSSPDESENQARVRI
Sequence of UniProt P31751 (P31751 whole entry): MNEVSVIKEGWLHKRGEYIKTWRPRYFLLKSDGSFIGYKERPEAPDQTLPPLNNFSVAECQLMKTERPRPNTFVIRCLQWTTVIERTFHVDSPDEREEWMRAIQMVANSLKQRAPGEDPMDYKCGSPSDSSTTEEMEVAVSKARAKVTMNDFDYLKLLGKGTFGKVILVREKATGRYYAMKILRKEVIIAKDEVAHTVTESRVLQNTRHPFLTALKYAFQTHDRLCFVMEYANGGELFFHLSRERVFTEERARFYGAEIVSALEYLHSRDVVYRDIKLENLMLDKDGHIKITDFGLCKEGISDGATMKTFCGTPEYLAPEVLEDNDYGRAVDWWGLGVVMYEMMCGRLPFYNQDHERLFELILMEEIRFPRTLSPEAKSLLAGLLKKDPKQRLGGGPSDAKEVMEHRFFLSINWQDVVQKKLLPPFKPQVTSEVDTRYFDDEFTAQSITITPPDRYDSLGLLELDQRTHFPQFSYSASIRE
Sequence of UniProt P36405 (P36405 whole entry): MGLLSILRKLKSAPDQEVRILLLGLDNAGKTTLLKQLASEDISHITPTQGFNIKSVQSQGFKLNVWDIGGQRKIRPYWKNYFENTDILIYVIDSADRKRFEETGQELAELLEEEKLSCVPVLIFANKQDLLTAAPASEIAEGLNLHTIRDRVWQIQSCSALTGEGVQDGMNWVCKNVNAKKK

Target	NP40-soluble protein abundance (concentration: 1mM)	NP40-soluble protein abundance (concentration: 2mM)	NP40-soluble protein abundance (concentration: 4mM)	NP40-soluble protein abundance (concentration: 6mM)	NP40-soluble protein abundance (concentration: 8mM)	NP40-soluble protein abundance (concentration: 10mM)
ARG2 (UniProt P78540)	0.983 ± 0.026	1.02 ± 0.033	1.02 ± 0.033	1.01 ± 0.027	0.997 ± 0.019	0.985 ± 0.038
UniProt P33981|P33981-2	1.04 ± 0.027	1.021 ± 0.0069	1.05 ± 0.033	1.018 ± 0.01	1.02 ± 0.034	1.03 ± 0.036
PSMD2 (UniProt Q13200)	0.891 ± 0.014	0.849 ± 0.068	0.854 ± 0.074	0.858 ± 0.087	0.851 ± 0.086	0.816 ± 0.12
UniProt P23771|P23771-2	0.959 ± 0.029	0.99 ± 0.043	0.9254 ± 0.0013	0.895 ± 0.0095	0.908 ± 0.012	0.908 ± 0.022
FXR2 (UniProt P51116)	1.07 ± 0.022	1.1 ± 0.023	1.2 ± 0.025	1.24 ± 0.076	1.33 ± 0.051	1.39 ± 0.12
VASP (UniProt P50552)	1.02 ± 0.03	1.09 ± 0.078	1.03 ± 0.033	1.01 ± 0.015	0.999 ± 0.046	0.9961 ± 0.0094
UROS (UniProt P10746)	1.04 ± 0.012	1.03 ± 0.015	1 ± 0.045	0.99 ± 0.029	0.975 ± 0.051	0.982 ± 0.075
UniProt P20073|P20073-2	0.966 ± 0.053	0.996 ± 0.093	0.989 ± 0.069	0.998 ± 0.086	1.04 ± 0.052	0.995 ± 0.096
HMGN2 (UniProt P05204)	1.06 ± 0.04	1.15 ± 0.12	1.09 ± 0.05	1.25 ± 0.081	1.16 ± 0.21	1.54 ± 0.28
HIST1H1B (UniProt P16401)	1.052 ± 0.0074	1.18 ± 0.18	1.15 ± 0.11	1.27 ± 0.22	1.32 ± 0.21	1.59 ± 0.19
AKT2 (UniProt P31751)	0.974 ± 0.025	0.95 ± 0.043	0.969 ± 0.034	0.947 ± 0.031	0.969 ± 0.017	0.96 ± 0.044
GCLC (UniProt P48506)	0.993 ± 0.027	0.928 ± 0.043	0.976 ± 0.033	0.941 ± 0.014	0.963 ± 0.029	0.922 ± 0.02
ARL3 (UniProt P36405)	0.9899 ± 0.0033	0.945 ± 0.031	0.995 ± 0.048	0.988 ± 0.052	1.03 ± 0.041	0.99 ± 0.042
GLRX3 (UniProt O76003)	1.04 ± 0.026	1.02 ± 0.011	0.99 ± 0.027	0.9932 ± 0.0036	0.989 ± 0.031	0.976 ± 0.055
UniProt Q01826|Q01826-2	1.03 ± 0.033	1.07 ± 0.05	1.03 ± 0.051	0.985 ± 0.037	0.985 ± 0.026	1.01 ± 0.05
